Counter-ions that a name gives are not always drawn. ± gives the standard deviation of the averaged measurements. In all, about 1,800 compounds were measured (“GFP- (p16Ink4a-) cell count relative to negative-control wells”: median about 0.99, lowest 2% from about 0.5 on). Only a selection was taken, and the lowest values are over-represented in it overall.
These molecules were tested on mouse p16Ink4a+/- lung fibroblasts (INKBRITE, bleomycin-injured) (assay: GFP- (p16Ink4a-) cell count relative to negative-control wells (fold of vehicle); higher = more p16Ink4a- cells surviving). Conditions: 1 µM; 3 days.

| Structure (SMILES) | GFP- |
| --- | --- |
| CCOc1ccccc1-n1c(C(C)N2CCN(C(=O)COc3ccc(Cl)cc3)CC2)nc2ccccc2c1=O (stereo not given) [Erastin] | 0.31 |
| C=C1C[C@@H]2[C@H](CC[C@]3(C)C(=O)CC[C@@H]23)[C@@]2(C)C=CC(=O)C=C12 [Exemestane] | 1.13 |
| CN(C)[C@@H]1C(=O)C(C(N)=O)=C(O)[C@@]2(O)C(O)=C3C(=O)c4c(O)cccc4[C@@](C)(O)[C@H]3C[C@@H]12 [Tetracycline] | 1.07 |
| C[C@H]1CCC/C=C/[C@@H]2C[C@H](O)C[C@H]2[C@H](O)/C=C/C(=O)O1 [Brefeldin A] | 0.4 |
| CCNC(=O)C[C@@H]1N=C(c2ccc(Cl)cc2)c2cc(OC)ccc2-n2c(C)nnc21 | 1.04 ± 0.19 |
| O=C(O)CNC(=O)c1c(O)c2ccccc2n(Cc2ccccc2)c1=O | 1.07 ± 0.046 |
| C[C@@H]1CC[C@@]2(OC1)O[C@H]1C[C@H]3[C@@H]4CC=C5C[C@@H](O[C@@H]6O[C@H](CO)[C@@H](O[C@@H]7O[C@@H](C)[C@H](O)[C@@H](O)[C@H]7O)[C@H](O)[C@H]6O[C@@H]6O[C@@H](C)[C@H](O)[C@@H](O)[C@H]6O)CC[C@]5(C)[C@H]4CC[C@]3(C)[C@H]1[C@@H]2C [Dioscin] | 1.03 |
| O=[N+]([O-])/C=C/c1ccc2c(c1)OCO2 | 1.03 |
| C[C@H]1CNCCc2ccc(Cl)cc21 [Lorcaserin] | 1.02 |
| CC(C)[C@]12O[C@H]1[C@@H]1O[C@]13[C@]1(O[C@H]1C[C@H]1C4=C(CC[C@@]13C)C(=O)OC4)[C@@H]2O [Triptolide] | 0.366 |
| C/C(=C\c1csc(C)n1)[C@@H]1C[C@@H]2O[C@]2(C)CCC[C@H](C)[C@H](O)[C@@H](C)C(=O)C(C)(C)[C@@H](O)CC(=O)O1 [Epothilone B, Patupilone] | 1.03 |
| C/C=C(\C)C(=O)N[C@@H](c1ccccc1)[C@@H](O)C(=O)O[C@H]1C[C@@]2(O)[C@@H](OC(=O)c3ccccc3)[C@@H]3[C@]4(OC(C)=O)CO[C@@H]4C[C@H](O)[C@@]3(C)C(=O)[C@H](OC(C)=O)C(=C1C)C2(C)C [Cephalomannine] | 0.683 |
| CCc1c(C(=O)C(N)=O)c2c(OCC(=O)O)cccc2n1Cc1ccccc1 [Varespladib] | 1.27 |
| CNCC(=O)c1ccc(O)c(O)c1 [Adrenolone Hydrochloride] | 1.05 |
| CC(C)NCC(O)c1ccccc1Cl (stereo not given) [Clorprenaline] | 1.02 |
| CO[C@H]1CCC(O[C@H]2C[C@H]([C@]3(C)CC[C@]4(C[C@H](O)[C@@H](C)[C@@H]([C@@H](C)/C=C(\C)C(=O)[C@H](C)C[C@H](C)C(=O)O)O4)O3)O[C@]3(O[C@@H]([C@H]4O[C@@](O)(CO)[C@H](C)C[C@@H]4C)C[C@@H]3C)[C@@H]2C)O[C@@H]1C (stereo not given in full) [Nanchangmycin] | 0.412 |
| CCCN1CCO[C@H]2c3cc(O)ccc3OC[C@@H]21 | 1.04 |
| CN1C(=O)CCS(=O)(=O)C1c1ccc(Cl)cc1 (stereo not given) [Chlomezanone, Chlormezanone] | 1.03 |
| COc1ccc(C(=O)N2CCCC2=O)cc1 [Aniracetam] | 0.968 |
| Oc1nc2ccc(Cl)cc2c(N[C@@H]2CN3CCC2CC3)c1-c1nc2ccccc2[nH]1 | 0.944 |
| CN1[C@@H]2CC[C@H]1C[C@@H](OC(=O)C(CO)c1ccccc1)C2 (stereo not given in full) [Atropine] | 0.843 |
| CC(=O)Nc1ccc(OC[C@](C)(O)C(=O)Nc2ccc([N+](=O)[O-])c(C(F)(F)F)c2)cc1 [Andarine] | 1 |
| CCN(CC)C(=O)c1ccc(C2=CC3(CCNCC3)Oc3cccc(O)c32)cc1 | 0.95 |
| C1=C2CCCN[C@H]2[C@@H]2C[C@H]1[C@H]1CCCCN1C2 [Aloperine] | 0.98 |
| CCOC(=O)c1cncn1C(C)c1ccccc1 (stereo not given) [Etomidate] | 1.09 |
| C[C@@H]1[C@H](O)[C@@H](C)/C=C/C=C/CC/C=C/C=C/C=C/C=C/[C@H](O[C@H]2O[C@@H](C)[C@H](O)[C@@H](N)[C@H]2O)C[C@@H]2O[C@](O)(C[C@@H](O)[C@H](O)CC[C@@H](O)C[C@@H](O)C[C@@H](O)CC(=O)O[C@H]1C)C[C@H](O)[C@H]2C(=O)O [Nystatin (Fungicidin)] | 0.951 |
| Cc1ccc(-n2nccn2)c(C(=O)N2CCN(c3nc4cc(Cl)ccc4o3)CC[C@H]2C)c1 [Suvorexant] | 1.13 |
| C/C(=C\c1csc(C)n1)[C@@H]1C[C@@H]2O[C@@H]2CCC[C@H](C)[C@H](O)[C@@H](C)C(=O)C(C)(C)[C@@H](O)CC(=O)O1 [Epothilone A] | 0.423 |
| Cc1sc2c(c1C)C(c1ccc(Cl)cc1)=N[C@@H](CC(=O)Nc1ccc(O)cc1)c1nnc(C)n1-2 | 0.844 ± 0.048 |
| CC[C@@H]1[C@@H](C)O[C@@](O)([C@@H](C)[C@H](O)[C@H](C)[C@H]2OC(=O)/C=C/C=C/[C@H](C)[C@H]([C@@H](C)[C@@H](O)[C@H](C)[C@@]3(O)C[C@@H](O[C@H]4C[C@H](O)[C@H](O)[C@H](C)O4)[C@H](CC)[C@@H](C)O3)OC(=O)/C=C/C=C/[C@H]2C)C[C@H]1O[C@H]1C[C@H](O)[C@H](O)[C@H](C)O1 [Elaiophylin] | 0.414 |
